# Measured values taken from PubChem BioAssay (Tox21).
# “And” between values parts separate entries of the source, which are not always exact repeats. Equal values may be shown once. Inconclusive results are not listed. Some compounds were tested as several samples or in several runs, with calls that do not always agree. The source made the active and inactive calls. Calls come from the whole dose curve; as a rule, active = well fitted cell-killing curve with a large enough effect in the repeat runs; inconclusive = weak or mixed curves, or effect the other way; inactive = no such curve, though single readings can be large or run the other way.
# Experiment: qHTS assay for small molecule activators of the heat shock response signaling pathway - cell viability counter screen (AID 743209); note: nearly all actives have a fitted effect of over 50% in size
# Details: HSE-bla HeLa viability, CellTiter-Glo luminescence, 5 h; series mostly up to 62.6 µM; activity change, negative = cytotoxicity: at the top concentration
# Description: U.S. Tox21 Program National Center for Advancing Translational Sciences [NCATS] NIH Chemical Genomics Center [NCGC] U.S. Environmental Protection Agency [EPA] National Institutes of Environmental Health Sciences [NIEHS] National Toxicology Program [NTP] U.S. Food and Drug Administration [FDA] Tox21 Assay Overview: Various chemicals, environmental and physiological stress conditions may lead to the activation of heat shock response/ unfolded protein response (HSR/UPR). There are three heat shock transcription factors (HSFs) (HSF-1, -2, and -4) mediating transcriptional regulation of the human HSR. To identify the compounds that activate HSR signaling, HSE-bla HeLa cell line (Invitrogen, Carlsbad, CA, USA) containing a beta-lactamase reporter gene under the control of the heat shock response elements was used to screen Tox21 10K compound library. The cytotoxicity of the Tox21 compound library against the HSE-bla HeLa cell line was tested in parallel by measuring the cell viability using CellTiter-Glo assay (Promega, Madison, WI) in the same wells.
# Tox21 Assay Protocol Summary: The CellSensor HSE-bla HeLa cells (Invitrogen, Carlsbad, CA, USA) were dispensed at 1500 cells/6uL/well into 1536-well black wall/clear bottom plates using a Multidrop combi (Thermo Fisher Scientific, Waltham, MA) dispenser. After the assay plates were incubated at 37 C and 5% CO2 overnight, 23 nL of compounds dissolved in DMSO, positive controls or DMSO only was transferred to the assay plate by a Pintool station (Kalypsys, San Diego, CA). The plates were incubated at 37 C for 5 h. After 1 uL of LiveBLAzerTM B/G FRET substrate was added using a Flying Reagent Dispenser (FRD, Beckman Coulter, Indianapolis, IN, USA), the plates were incubated at room temperature for 2.5 h, and fluorescence intensity was measured by an Envision plate reader (PerkinElmer, Shelton, CT). For cell viability readout that measures cytotoxicity, 3 ul/well of CellTiter-Glo reagent was added into the assay plates using a FRD. After 30 min incubation at room temperature, the luminescence intensity in the plates was measured using a ViewLux (PerkinElmer) plate reader.
# % is set by controls: 0 for no effect and ±100 for the full control effect; potency is the fitted concentration of half-maximal effect.
SMILES,Potency,"activity change, negative = cytotoxicity"
CC(C)CC(C)(c1ccc(O)cc1)c1ccc(O)cc1,55.1 µM (active),–
CC(C)C1CCC(Cc2ccc(Cl)cc2)C1(O)Cn1cncn1 (stereo not given),–,-12.5% (inactive)
O=c1ssc(Cl)c1Cl,49 µM (active),–
CC(c1ccc(O)cc1)c1ccc(O)cc1,–,-1.75% (inactive)
CCN,–,6.02% [at 81.1 µM] (inactive)
COP(=S)(OC)Oc1cc(Cl)c(Br)cc1Cl,–,5.6% (inactive)
[Cl][Sb]([Cl])[Cl],–,-17.5% (inactive)
Clc1ccc(-c2ccc(Cl)c(Cl)c2Cl)c(Cl)c1Cl,–,-29.4% (inactive)
O=[N+]([O-])c1ccc2ccc3cccc4ccc1c2c34,–,-20.7% (inactive)
c1ccc2c(c1)[nH]c1cnccc12,–,2.68% (inactive)
O=C(Nc1ccc2[nH]ccc2c1)c1cc2cc(F)ccc2n1Cc1cccc(F)c1,49 µM (active),–
ClC(Cl)=C(Cl)Cl,–,7.35% (inactive)
CC1(C)C(/C=C(\Cl)C(F)(F)F)C1C(=O)OC(C#N)c1cccc(Oc2ccccc2)c1 (stereo not given),–,-0.995% [at 81.1 µM] (inactive)
CN(C)C(=S)S,5 µM (active) and inactive and 2.19 µM (active),–
C=CCC1=C(C)C(OC(=O)C2C(C=C(C)C)C2(C)C)CC1=O (stereo not given),46.3 µM (active),–
CC(C)(C)c1cc([N+](=O)[O-])cc(C(C)(C)C)c1O,–,-12.7% (inactive)
C[C@H]1O[C@@H](O[C@H]2[C@@H](O)C[C@H](O[C@H]3[C@@H](O)C[C@H](O[C@H]4CC[C@@]5(C)[C@H](CC[C@@H]6[C@@H]5CC[C@]5(C)[C@@H](C7=CC(=O)OC7)CC[C@]65O)C4)O[C@@H]3C)O[C@@H]2C)C[C@H](O)[C@@H]1O,87.7 nM (active) and 376 nM (active),–
c1ccc2cc3c(cc2c1)-c1cccc2cccc-3c12,–,7.29% (inactive)
CC(C)[C@H](C(=O)OC(C#N)c1cccc(Oc2ccccc2)c1)c1ccc(OC(F)F)cc1 (stereo not given in full),–,-7.02% (inactive)
O=c1oc2ccccc2c(O)c1Cc1c(O)c2ccccc2oc1=O,–,-9.15% (inactive)

SMILES,Potency,"activity change, negative = cytotoxicity"
FC(Cl)(Cl)Cl,–,1.14% (inactive)
c1ccc2c(c1)OCC(C1=NCCN1)O2 (stereo not given),–,6.1% (inactive)
CC1(c2ccc(Oc3ccccc3)cc2)OC(=O)N(Nc2ccccc2)C1=O (stereo not given),34.9 µM (active),–
Oc1ccc(C2(c3ccc(O)cc3)c3ccccc3-c3ccccc32)cc1,21.9 µM (active),–
CC(C)(C)C(O)/C(=C\c1ccc(Cl)cc1Cl)n1cncn1 (stereo not given),–,-14.2% [at 81.1 µM] (inactive)
ClC1=C(Cl)[C@]2(Cl)[C@@H]3[C@@H]4C[C@@H]([C@H]5O[C@@H]45)[C@@H]3[C@@]1(Cl)C2(Cl)Cl,48.9 µM (active),–
CN(C)c1ccc(N=Nc2ccccc2)cc1,–,-7.85% (inactive)
ClC(Cl)=C(c1ccc(Cl)cc1)c1ccc(Cl)cc1,50.2 µM (active) and 17.4 µM (active),–
O=c1[nH]c2ccccc2n1C1CCN(CCCC(c2ccc(F)cc2)c2ccc(F)cc2)CC1,24.5 µM (active) and 13.3 µM (active),–
S=C(SSC(=S)N1CCCCC1)N1CCCCC1,0.106 µM (active),–
CCN(CC)c1c([N+](=O)[O-])cc(C(F)(F)F)c(N)c1[N+](=O)[O-],–,6.13% (inactive)
FC(F)(F)c1cccc(C2=CCN(CCc3ccc4ccccc4c3)CC2)c1,–,-18.8% (inactive)
CN(C)CCc1c[nH]c2ccc(O)cc12,–,-18.3% [at 81.1 µM] (inactive)
CCC[CH2][Sn]([CH2]CCC)([CH2]CCC)[O]C(=O)c1ccccc1,1.38 µM (active),–
Nc1ccccc1C(=O)OC/C=C/c1ccccc1,34.8 µM (active),–
CC(=O)OC1(c2ccccc2)CCN(CCc2ccccc2)CC1,–,0.53% [at 81.1 µM] (inactive)
CCCCOCN(C(=O)CCl)c1c(CC)cccc1CC,–,-39.3% (inactive)
C[C@]12Cc3nonc3C[C@@H]1CC[C@@H]1[C@@H]2CC[C@@]2(C)[C@H]1CC[C@]2(C)O,–,-2.66% (inactive)
C[C@@H]1O[C@@H](O[C@H]2C[C@@H](O)[C@]3(CO)[C@H]4[C@H](O)C[C@]5(C)[C@@H](C6=CC(=O)OC6)CC[C@]5(O)[C@@H]4CC[C@]3(O)C2)[C@H](O)[C@H](O)[C@H]1O,20.8 nM (active) and 266 nM (active),–
CCOC(=O)C1(c2ccccc2)CCN(CCC(C#N)(c2ccccc2)c2ccccc2)CC1,–,19% (inactive)
